The values that follow come from PubChem BioAssay AID1788 (Vanderbilt High Throughput Screening Facility, 2009).

This test can be described thus: PubChem AID 1788. Conditions: MDS Pharma lead profiling panel, radioligand binding; GABAA central (rat), Flunitrazepam site; at 10 µM; stronger effect = higher value.

Calls of active or inactive are those of the source. The rule behind the calls is not given here.

As a reminder, the inhibition is the drop in the measured response relative to a control, in per cent. `CCOC(=O)N1CCC(NCCNC(=O)c2ccccc2C)CC1`: the inhibition is -12% (inactive).
